Test systems include DU-145 prostate; K-562 leukemia; MALME-3M melanoma; MDA-MB-231 breast; RXF 393 renal; SF-268 CNS; SF-295 CNS; SF-539 CNS; UACC-257 melanoma; M14 melanoma; HCT-15 colon; HT29 colon; SNB-19 CNS; U251 CNS; PC-3 prostate; SK-MEL-5 melanoma; UACC-62 melanoma; LOX IMVI melanoma; SK-MEL-28 melanoma; SNB-75 CNS.
Test in all cases: NCI-60 one-dose screen, 48 h (100 = growth as untreated, 0 = no growth, -100 = all killed)
Holding throughout (details): 10 µM unless noted

About 83,000 compounds went through this panel and 20% of them were active in at least one assay; those are over-represented in the sample as a whole.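 A percent growth of 40 corresponds to 60% growth inhibition; 0 means no net growth; -100 means all cells died. Active threshold: below 10.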 Values without a mark were called inactive. Calls of active or inactive are those of the source.

As to `COc1cc2ncnc(Nc3ccc(F)c(Cl)c3)c2cc1OCC(=O)N1CCN(c2ccccc2)CC1`, the growth was 62.9% in the experiment with DU-145 prostate; 85.2% in the experiment with K-562 leukemia; 96.3% in the experiment on MALME-3M melanoma; 90.5% in the experiment with MDA-MB-231 breast; 81.2% in the experiment with RXF 393 renal; 82.6% in the experiment on SF-268 CNS. Besides, the growth with SF-295 CNS was 93.4%; in the experiment with SF-539 CNS, 104%; in the experiment with UACC-257 melanoma it was 107%; with M14 melanoma, 99.4%; in the experiment with HCT-15 colon it was 90.7%; with HT29 colon, 90.4%. Moreover, the growth with SNB-19 CNS is 85.9%; in the experiment with U251 CNS it was 98.9%; in the experiment with PC-3 prostate it was 90.6%; in the experiment on SK-MEL-5 melanoma it was 95%; with UACC-62 melanoma it was 92.8%; in the experiment with LOX IMVI melanoma, 93.7%. Further, in the experiment on SK-MEL-28 melanoma, the growth is 113%.
In the case of `CCn1c(SCC(=O)N/N=C(\C)c2ccc(Cl)cc2)nc2c1c(=O)n(C)c(=O)n2C`, the growth in the experiment on DU-145 prostate is 108%; in the experiment with K-562 leukemia, 98%; in the experiment on MALME-3M melanoma, 100%; in the experiment on MDA-MB-231 breast it was 104%; in the experiment on RXF 393 renal, 106%; in the experiment on SF-268 CNS, 98%. Moreover, the growth in the experiment with SF-295 CNS was 101%; with SF-539 CNS it was 96.3%; in the experiment with UACC-257 melanoma, 103%; in the experiment with M14 melanoma it was 97.4%; with HCT-15 colon, 104%; in the experiment on HT29 colon, 103%. Further, the growth is 79.6% in the experiment on SNB-75 CNS; 99.2% with SNB-19 CNS; 97.5% in the experiment on PC-3 prostate; 99.3% with SK-MEL-5 melanoma; 94.6% in the experiment on LOX IMVI melanoma; 111% in the experiment on SK-MEL-28 melanoma.
`C/C(Cc1ccc(Cl)cc1)=C(\c1ccc(O)cc1)c1ccc(Cl)cc1`: the growth was 101% in the experiment on DU-145 prostate; 89.3% with K-562 leukemia; 82.5% in the experiment with MALME-3M melanoma; 96.6% in the experiment on MDA-MB-231 breast; 100% in the experiment with RXF 393 renal; 95% in the experiment with SF-268 CNS. Moreover, the growth in the experiment on SF-295 CNS is 95.1%; in the experiment on SF-539 CNS it was 107%; with UACC-257 melanoma it was 98.2%; in the experiment with M14 melanoma, 83.7%; in the experiment with HCT-15 colon it was 85.3%; in the experiment with HT29 colon, 90.9%. Besides, the growth was 94.7% with SNB-75 CNS; 104% in the experiment on SNB-19 CNS; 71.8% in the experiment on PC-3 prostate; 100% in the experiment on SK-MEL-5 melanoma; 89.9% in the experiment on LOX IMVI melanoma; 95.1% with SK-MEL-28 melanoma.
On to `O=S(=O)(Nc1cc(Cl)ccc1Cl)c1ccc(-c2cnc(C3CC3)o2)cc1`, for which the growth is 70.8% in the experiment with DU-145 prostate; 12% in the experiment on K-562 leukemia; 55.7% with MALME-3M melanoma; 65.2% in the experiment on MDA-MB-231 breast; 44.8% in the experiment with RXF 393 renal; 49.7% in the experiment on SF-268 CNS. Besides, the growth was 24.8% in the experiment on SF-295 CNS; 25.1% with SF-539 CNS; 50.6% in the experiment with UACC-257 melanoma; 29.1% in the experiment with M14 melanoma; 26.2% in the experiment on HCT-15 colon; 5.45% (active) with HT29 colon. Besides, the growth in the experiment on SNB-19 CNS is 31.7%; in the experiment on U251 CNS it was 30.2%; with PC-3 prostate, 38.3%; in the experiment on SK-MEL-5 melanoma, 31.1%; in the experiment on UACC-62 melanoma it was 33.2%; in the experiment on LOX IMVI melanoma, 35.8%. Moreover, the growth in the experiment on SK-MEL-28 melanoma was 63.2%.
`CCC(=O)Oc1ccc(-c2ccccc2)cc1Br`: the growth in the experiment on DU-145 prostate is 107%; with K-562 leukemia, 107%; with MALME-3M melanoma, 109%; in the experiment on MDA-MB-231 breast, 103%; with RXF 393 renal, 106%; in the experiment on SF-268 CNS it was 103%. The growth was 104% in the experiment on SF-295 CNS; 106% in the experiment on SF-539 CNS; 106% with UACC-257 melanoma; 102% with M14 melanoma; 105% in the experiment on HCT-15 colon; 101% in the experiment with HT29 colon. The growth is 95.1% in the experiment with SNB-75 CNS; 112% with SNB-19 CNS; 98.3% with SK-MEL-5 melanoma; 109% with UACC-62 melanoma; 107% with LOX IMVI melanoma; 110% in the experiment on SK-MEL-28 melanoma.
On to `COc1ccc(OC)c(Nc2nnc(-c3ccc(O)c(OC)c3)o2)c1`, for which the growth in the experiment with DU-145 prostate is 51.4%; with K-562 leukemia it was 32.3%; with MALME-3M melanoma, 79.9%; in the experiment on MDA-MB-231 breast, 69.4%; in the experiment with RXF 393 renal, 52.7%; in the experiment with SF-268 CNS, 68.8%. Moreover, the growth is 100% in the experiment with SF-295 CNS; 49.9% in the experiment on SF-539 CNS; 115% in the experiment with UACC-257 melanoma; 74.6% in the experiment on M14 melanoma; 46.5% in the experiment on HCT-15 colon; 99% in the experiment on HT29 colon. Further, the growth with SNB-19 CNS is 70%; in the experiment on U251 CNS it was 65.1%; with PC-3 prostate, 74.8%; in the experiment with SK-MEL-5 melanoma it was 71.6%; with UACC-62 melanoma, 96.7%; with LOX IMVI melanoma, 43.3%. Besides, the growth in the experiment on SK-MEL-28 melanoma was 108%.
Turning to `N#Cc1nc(-c2ccc(F)cc2)oc1S(=O)(=O)N1CCCCC1`, the growth is 99% with DU-145 prostate; 7.64% (active) with K-562 leukemia; 42.8% with MALME-3M melanoma; 78.1% in the experiment with MDA-MB-231 breast; 55.4% in the experiment with RXF 393 renal; 106% in the experiment on SF-268 CNS. Besides, the growth with SF-295 CNS is 104%; with SF-539 CNS, 72.6%; in the experiment on UACC-257 melanoma it was 91.2%; with M14 melanoma, 68.7%; in the experiment on HCT-15 colon, -22.4% (active); in the experiment with HT29 colon, 32.3%. For the same molecule, the growth in the experiment on SNB-19 CNS is 96.5%; with U251 CNS, 91.2%; in the experiment on PC-3 prostate it was 92.1%; with SK-MEL-5 melanoma, 88.7%; with UACC-62 melanoma, 94%; in the experiment on LOX IMVI melanoma, 1.69% (active). Besides, the growth with SK-MEL-28 melanoma is 102%.
`O=C(Nc1ccc(Oc2cccc(Cl)c2)c(Cl)c1)c1cnccn1`: the growth with DU-145 prostate was 22.7%; with K-562 leukemia it was 13.2%; in the experiment with MALME-3M melanoma it was 53.4%; in the experiment on MDA-MB-231 breast, 31.7%; in the experiment with RXF 393 renal it was -4.58% (active); in the experiment with SF-268 CNS, 54.3%. Besides, the growth was 41.2% with SF-295 CNS; -35.2% (active) in the experiment on SF-539 CNS; 72.4% in the experiment with UACC-257 melanoma; 19.8% with M14 melanoma; 23.3% in the experiment with HCT-15 colon; 2.14% (active) in the experiment on HT29 colon. For the same molecule, the growth in the experiment on SNB-19 CNS was 33.5%; in the experiment on U251 CNS, 16.5%; in the experiment with PC-3 prostate, 11.1%; in the experiment on SK-MEL-5 melanoma, 25.8%; with UACC-62 melanoma, 28.4%; with LOX IMVI melanoma, 29.9%. For the same molecule, the growth in the experiment on SK-MEL-28 melanoma was 64.9%.

(Values after PubChem BioAssay (NCI).)
